Hits are enriched below; roughly 12% of the tested compounds scored in any of these assays.
Sfp inh: Sfp phosphopantetheinyl transferase inhibition. Q9F4F7. Biochemical Sfp PPTase activity, qHTS. Potency, µM, actives largely listed as inhibitors. 310,000 compounds, 3.5% hits. AID 1490;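 further: the enzyme is Sfp with the accession as filed and its product quenches rhodamine fluorescence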
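Fluorescence-quenching assay with 15 nM Sfp, 5 uM rhodamine-CoA and 12.5 uM BHQ-2-labelled ybbR peptide in pH 7.6 Hepes/MgCl2 buffer. Enzyme was pre-incubated with compound for 15 min at room temperature. Rate was taken from the 30-min fluorescence change (525/598 nm).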
HP1b chromo inh: inhibitors of HP1-beta chromodomain binding to methylated histone tails; P83916; Potency, µM (highest dose often 114 µM), usual class: inhibitors; AlphaScreen HP1-beta / biotin-H3K9me3 peptide binding; 390,000 compounds, 0.56% hits; AID 540317; further: nearly all actives have a fitted effect of over 70% in size
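Compound inhibition of the preformed complex between 50 nM HP1-beta and 50 nM biotinylated H3K9me3 peptide was read by AlphaScreen. Buffer was PBS pH 7.4 with 0.01% Tween-20. Incubations ran 30 min at room temperature, with 10 ug/mL donor/acceptor beads.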
BAZ2B inh: BAZ2B (human) inhibition. Potency, µM (top dose mostly 114 µM), actives largely listed as inhibitors. AID 504333. AlphaScreen BAZ2B-H3K14Ac peptide displacement. 360,000 compounds, 4.4% hits. Q9UIF8; further: nearly all actives have a fitted effect of over 60% in size
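Multi-concentration screen (max 110 uM) measuring displacement of acetylated histone H3 peptide from BAZ2B by AlphaScreen, using 50 nM protein, 50 nM peptide and 10 ug/mL streptavidin donor plus Ni-chelate acceptor beads.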
JMJD2A Tudor: blocks the human JMJD2A Tudor domain. O75164. AlphaScreen JMJD2A-Tudor / H3K4me3 peptide binding. Potency, µM (titrated, usually from 114 µM), hits mostly inhibitors. 390,000 compounds, 4.4% hits; further: nearly all actives have a fitted effect of over 50% in size
Target sequence (O75164 whole entry, looked up, the tested form may be a part): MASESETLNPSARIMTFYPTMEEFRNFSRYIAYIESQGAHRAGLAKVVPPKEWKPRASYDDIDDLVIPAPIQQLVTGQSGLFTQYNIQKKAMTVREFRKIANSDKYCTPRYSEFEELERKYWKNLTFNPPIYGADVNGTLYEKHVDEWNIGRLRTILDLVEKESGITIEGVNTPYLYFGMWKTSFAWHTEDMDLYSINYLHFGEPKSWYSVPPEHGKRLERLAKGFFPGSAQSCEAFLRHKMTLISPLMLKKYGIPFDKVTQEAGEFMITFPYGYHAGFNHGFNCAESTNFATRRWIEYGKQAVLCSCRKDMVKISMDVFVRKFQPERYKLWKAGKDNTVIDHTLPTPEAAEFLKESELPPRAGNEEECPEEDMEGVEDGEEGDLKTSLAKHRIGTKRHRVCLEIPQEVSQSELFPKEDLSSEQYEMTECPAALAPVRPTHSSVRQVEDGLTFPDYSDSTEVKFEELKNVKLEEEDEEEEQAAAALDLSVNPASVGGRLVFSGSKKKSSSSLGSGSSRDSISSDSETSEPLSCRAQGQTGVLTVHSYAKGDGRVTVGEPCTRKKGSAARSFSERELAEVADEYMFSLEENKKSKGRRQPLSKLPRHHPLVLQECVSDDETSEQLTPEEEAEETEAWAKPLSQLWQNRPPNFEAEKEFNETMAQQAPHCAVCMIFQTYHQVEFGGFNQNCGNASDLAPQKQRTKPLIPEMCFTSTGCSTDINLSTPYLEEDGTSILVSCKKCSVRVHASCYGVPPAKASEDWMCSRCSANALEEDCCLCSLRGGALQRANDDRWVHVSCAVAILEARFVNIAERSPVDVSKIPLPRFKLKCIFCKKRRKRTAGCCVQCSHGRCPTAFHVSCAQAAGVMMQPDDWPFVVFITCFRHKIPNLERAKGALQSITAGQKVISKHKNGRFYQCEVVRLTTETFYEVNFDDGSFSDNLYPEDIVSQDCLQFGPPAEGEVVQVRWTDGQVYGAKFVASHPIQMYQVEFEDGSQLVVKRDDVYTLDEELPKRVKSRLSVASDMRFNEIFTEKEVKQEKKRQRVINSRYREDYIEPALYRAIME
G9a block: inhibitors of human histone lysine methyltransferase G9a; Q96KQ7; Potency, µM (titrated, usually from 102 µM), usual class: inhibitors; 350,000 compounds, 8.8% hits; G9a H3K9 monomethylation, AlphaScreen, 2 h; further: nearly all actives have a fitted effect of over 75% in size
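Signal arises when biotinylated H3K9 peptide, once monomethylated, bridges streptavidin donor and antibody-captured acceptor beads. Enzyme at 20 nM was preincubated 15 min with test compounds; peptide 500 nM and SAM 20 uM then reacted for 2 h.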
Large screens that a line does not name were inactive. The call rests on the fitted dose curve; in most records, active means well fitted curve in the direction sought with a large enough effect; inconclusive means small, poorly fitted or top-dose-only effect, or another doubt; inactive means no such curve, though single readings can be large; an effect the other way counts as inactive or inconclusive.

O=C1CC(=O)N(Cc2ccccc2)C(=O)N1	none (no result: Sfp inh, BAZ2B inh, G9a block)
COc1ccc(C=C2C(=O)NC(=S)NC2=O)cc1OC	HP1b chromo inh inconclusive, JMJD2A Tudor 22.4µM (no result: Sfp inh, BAZ2B inh, G9a block)
O=C1NC(=O)N(Cc2ccccc2)C(=O)/C1=C/c1cnn(-c2ccccc2)c1	BAZ2B inh inconclusive, G9a block 5.62µM (no result: HP1b chromo inh, JMJD2A Tudor)
CCN(CC)c1ccc(/C=C2/C(=O)NC(=O)N(Cc3ccco3)C2=O)cc1	Sfp inh 50.1µM, BAZ2B inh 39.8µM, JMJD2A Tudor inconclusive, G9a block inconclusive
COc1ccccc1N1C(=O)NC(=O)/C(=C\c2cnn(-c3ccccc3)c2)C1=O	Sfp inh 31.6µM, JMJD2A Tudor inconclusive, G9a block 8.91µM
COc1ccc(N2C(=O)NC(=O)/C(=C\c3cn(CC(=O)N4CCOCC4)c4ccccc34)C2=O)c(OC)c1	G9a block inconclusive
N#Cc1cccc(NC(=O)N2CC[C@@]3(CCCN(C(=O)Oc4ccccc4)C3)C2)c1	none (no result: HP1b chromo inh, BAZ2B inh, JMJD2A Tudor)
COc1ccc(/C=C/C=C2C(=O)NC(=S)NC2=O)cc1	none (no result: Sfp inh, BAZ2B inh, G9a block)
CC#C[C@]1(O)CC[C@H]2C3C=C(C)C4=CC(=O)C=C[C@]4(C)[C@H]3[C@@H](O)C[C@@]21C (stereo partly drawn)	none (no result: HP1b chromo inh, BAZ2B inh, JMJD2A Tudor, G9a block)
COc1ccccc1NC(=O)Cn1c(=O)n(-c2cccc(Cl)c2)c(=O)c2sc3ccccc3c21	none (no result: Sfp inh)
O=C1NO[C@H]2[C@@H]1CN[C@@H]2C(=O)O	none (no result: HP1b chromo inh, BAZ2B inh, JMJD2A Tudor, G9a block)
c1csc(CN2CC[C@@]3(CCCNC3)C2)n1	none (no result: HP1b chromo inh, BAZ2B inh, JMJD2A Tudor)
NC(=O)C1CCN(/C=C2\C(=O)NC(=O)N(Cc3ccco3)C2=O)CC1	Sfp inh inconclusive, HP1b chromo inh inconclusive, BAZ2B inh inconclusive, JMJD2A Tudor 79.4µM, G9a block inconclusive
Nc1ccc2cc(Br)ccc2c1	HP1b chromo inh inconclusive, JMJD2A Tudor inconclusive, G9a block 50.1µM (no result: BAZ2B inh)
CCOc1cc(C=C2C(=O)NC(=S)NC2=O)ccc1O	HP1b chromo inh inconclusive, JMJD2A Tudor 31.6µM (no result: Sfp inh, BAZ2B inh, G9a block)
C=C[C@H](Cc1ccccc1)N(Cc1ccccc1)S(=O)(=O)N(Cc1ccccc1)[C@H](C=C)Cc1ccccc1	none (no result: Sfp inh, BAZ2B inh, G9a block)
O=c1oc2ccccc2c(O)c1Cc1c(O)c2ccccc2oc1=O	none (no result: HP1b chromo inh, BAZ2B inh, JMJD2A Tudor)
C[C@@H]1O[C@H](O[C@@H]2C[C@@H](O)[C@]3(CO)[C@H]4[C@H](O)C[C@]5(C)[C@@H](C6=CC(=O)OC6)CC[C@@]5(O)[C@@H]4CC[C@]3(O)C2)[C@@H](O)[C@H](O)[C@H]1O	none (no result: HP1b chromo inh, BAZ2B inh, JMJD2A Tudor, G9a block)
CN(Cc1ccccc1)C(=C(Cl)Cl)/C(=C1/NCCN1Cc1ccc(Cl)nc1)[N+](=O)[O-]	G9a block 50.1µM
CC1=C(C(=O)O)N2C(=O)C(NC(=O)c3nn(C)cc3[N+](=O)[O-])C2SC1 (stereo not drawn)	Sfp inh 3.98µM, BAZ2B inh 50.1µM, JMJD2A Tudor inconclusive, G9a block 3.55µM
CCCCC(=O)c1c(O)c2ccccc2oc1=O	JMJD2A Tudor inconclusive, G9a block 44.7µM
CCCCCCN1CCN(c2ccccc2Cl)CC1	BAZ2B inh 70.8µM, JMJD2A Tudor 56.2µM
COc1ccccc1N1CCN(CCc2ccccc2)CC1	none
CCOc1cc(C=O)ccc1O	none (no result: Sfp inh, BAZ2B inh, G9a block)
CC1=C(C(=O)O)N2C(=O)C(NC(=O)Cc3ccccc3)C2SC1 (stereo not drawn)	Sfp inh 10µM, G9a block 10µM
OC[C@@H](O)[C@H]1O[C@@H]2OC(C(Cl)(Cl)Cl)O[C@H]2[C@H]1O (stereo partly drawn)	none (no result: HP1b chromo inh, BAZ2B inh, JMJD2A Tudor)
COc1ccc(N2CC(C(=O)NCc3ccco3)CC2=O)cc1 (stereo not drawn)	Sfp inh inconclusive, JMJD2A Tudor inconclusive, G9a block 17.8µM
CC(C)CN1CCCC2(CCN(C(=O)Oc3ccccc3)CC2)C1	none (no result: HP1b chromo inh, BAZ2B inh, JMJD2A Tudor)
CN(C)c1ccc(/C=C2/C(=O)NC(=O)N(Cc3ccco3)C2=O)cc1	G9a block inconclusive
Cc1cc(/C=C2/C(=O)NC(=O)N(Cc3ccco3)C2=O)c(C)n1-c1ccccc1	HP1b chromo inh 70.8µM, BAZ2B inh inconclusive, JMJD2A Tudor 50.1µM, G9a block 10µM
CCN1/C(=C\C=C\C2=[N+](CC)c3ccccc3C2(C)C)C(C)(C)c2ccccc21	Sfp inh inconclusive, HP1b chromo inh inconclusive, BAZ2B inh 11.2µM, JMJD2A Tudor inconclusive, G9a block inconclusive
CC(=O)CC(c1ccccc1)c1c(O)c2ccc(O)cc2oc1=O (stereo not drawn)	none (no result: HP1b chromo inh, BAZ2B inh, JMJD2A Tudor, G9a block)
COC1=C[C@H]2[C@H]3Cc4ccc(OC)c(O)c4[C@@]2(CCN3C)CC1=O	none (no result: HP1b chromo inh, BAZ2B inh, JMJD2A Tudor, G9a block)
CC(=O)OCC1=C(C(=O)O)N2C(=O)C(NC(=O)CCCC(N)C(=O)O)C2SC1 (stereo not drawn)	none (no result: HP1b chromo inh, BAZ2B inh, JMJD2A Tudor)
CC[C@H](C)[C@H](NC(=O)[C@@H]1CCCN1C(=O)[C@H](CCC(=O)O)NC(=O)[C@@H](NC(=O)[C@H](Cc1ccccc1)NC(=O)[C@@H]1CCCN1C(=O)[C@@H](N)Cc1ccc(O)cc1)C(C)C)C(=O)O	none (no result: HP1b chromo inh, BAZ2B inh, JMJD2A Tudor)
CN1Cc2c(ccc3c2OCO3)C2C(O)Cc3cc4c(cc3C21)OCO4 (stereo not drawn)	none (no result: HP1b chromo inh, BAZ2B inh, JMJD2A Tudor, G9a block)
CC(=O)CC(c1ccccc1[N+](=O)[O-])c1c(O)c2ccccc2oc1=O (stereo not drawn)	G9a block 50.1µM

From PubChem BioAssay
